The record followed here is the OligoGym collection.

Targets include EPHB3; EPHA8; EPHX1; EPHX2.
Holding throughout (assay): pooled miR-30 sensor sort-seq; sequence = guide strand
What all share (conditions): shRNA
Also: reference of the scale not given here.

TTCATCTGGCTGGTCACTGTGG yielded a sensor-assay potency score (higher = more potent) with EPHB3 of -0.423.
Regarding TTGTCCTTCTCGTAGTACTTGA, the sensor-assay potency score (higher = more potent) with EPHA8 is -0.781.
As to TTGTACAGGAGGTCATCCCGGC, in the experiment with EPHB3, the sensor-assay potency score (higher = more potent) was -0.315.
For TGATAGTGCATCTTCTCCTCGT, the sensor-assay potency score (higher = more potent) with EPHA8 was 0.0465.
The sequence TCCATTCTGATAGTGCATCTTC yielded a sensor-assay potency score (higher = more potent) with EPHA8 of -0.518.
TGAGGTTTCATTCACATTGGAG: the sensor-assay potency score (higher = more potent) in the experiment with EPHB3 was -0.889.
As to TAGCCGGCACTGCACACGCATT, the sensor-assay potency score (higher = more potent) in the experiment with EPHA8 was -1.71.
In the experiment with EPHB3, TACTTCATCTCGTAGTCCAGGA showed a sensor-assay potency score (higher = more potent) of -0.409.
For TTGACGGATCACCACCACCTGG, the sensor-assay potency score (higher = more potent) with EPHA8 is -1.47.
ATGAGCGTCAGGCAGATCCAGA returned a sensor-assay potency score (higher = more potent) in the experiment with EPHA8 of -1.66.
Sequence TCGTAGTCCAGGATGACTCCGT returned a sensor-assay potency score (higher = more potent) with EPHB3 of -0.375.
Consider TTGTTCTGGCTTGACTCGCGCA, for which the sensor-assay potency score (higher = more potent) in the experiment with EPHB3 is -0.743.
Sequence TCTGTCTCTCCGTGTAGCCGGC displayed a sensor-assay potency score (higher = more potent) with EPHA8 of -0.777.
TAGTCCAGGATGACTCCGTTGG: the sensor-assay potency score (higher = more potent) with EPHB3 was -0.557.
TAGCAGAAGTGAACTTCCGATA: the sensor-assay potency score (higher = more potent) with EPHB3 was -0.801.
The same measure, in the same setting: the figure for ATTGCGGATGAGCTTGTCCAGG is -1.31; for TACTGCTGCAGCTTCTCCGTGT it is 0.38.
The sequence TTGATCTCAGCATAGACGCGCC yielded a sensor-assay potency score (higher = more potent) in the experiment with EPHA8 of -0.595.
Same read-out and setting: the figure for TTTCCCGGTCTCCACCTCCATG is -1.71.
AACTGGTGTAGGTAGGATCGGA gave a sensor-assay potency score (higher = more potent) with EPHB3 of -0.385.
In the experiment with EPHA8, TCTCGTAGTACTTGATCTCATA displayed a sensor-assay potency score (higher = more potent) of -1.09.
With TTCTCGTAGTACTTGATCTCAT, the sensor-assay potency score (higher = more potent) with EPHA8 was -0.461.
The same measure, in the same setting: in the case of TCGATTTTGAGGAACTGGCTTT it was -0.582.
Sequence TCTCCGTGTACTCCGAATCAGA gave a sensor-assay potency score (higher = more potent) with EPHB3 of -1.2.
In turn, TTGCTGTTGACAAGGATGTTGC returned a sensor-assay potency score (higher = more potent) in the experiment with EPHB3 of -0.897.
On the same count and under the same terms, in the case of TCACATTGGAGATCACACCTCG it was 0.593.
In the experiment with EPHB3, TTGTGGTCTCAAACTCGGCAGG had a sensor-assay potency score (higher = more potent) of -1.08.
Same read-out and setting: the figure for TCACCAACTGTCGTGAAGGTTG is -0.896; for TTGCAGTAGAGCTTGAGTGGCA it is -0.145.
On the same count and under the same terms, the figure for TTGCAGATGACATTGTACAGGA is -0.122.
ATCGAGGACACTGACAATCTGG registered a sensor-assay potency score (higher = more potent) with EPHA8 of -0.163.
On to TTGTCCCGGGAGATGAACCAGT, for which the sensor-assay potency score (higher = more potent) with EPHX1 is -1.24.
Still for that read-out and setting: in the case of TCATCTGACGTTTCCACCTTGA it was -0.126; in that of AAAACTCGTAGAAAGAGCCGGG, 0.199.
In turn, TTCTTTTATGGAGAAATTCTTG registered a sensor-assay potency score (higher = more potent) in the experiment with EPHX2 of -0.837.
Consider TTCAGCTCACACATCAGCTGGG, for which, in the experiment with EPHX2, the sensor-assay potency score (higher = more potent) is 0.39.
AACTTCTCTAGAATATAGGCAG gave a sensor-assay potency score (higher = more potent) with EPHX1 of -0.342.
Turning to TTGGAGTTGAAGCCATAGTGGA, the sensor-assay potency score (higher = more potent) with EPHX1 is -0.99.
On the same count and under the same terms, in the case of TAAAACTCGTAGAAAGAGCCGG it was -0.339.
In the experiment with EPHX1, TCTTAGTCTTGAAGTGAGGGTA came in with a sensor-assay potency score (higher = more potent) of 0.435.
In turn, TCATGCTTCTGGGTCATCCAGC showed a sensor-assay potency score (higher = more potent) in the experiment with EPHX1 of -0.602.
On the same count and under the same terms, the figure for TTGTCCAGTAGAGCATGACGTT is -1.4.
Consider TTCTTGGAAGTAGAGCTGGTAA, for which the sensor-assay potency score (higher = more potent) with EPHX2 is -0.749.
Still for that read-out and setting: in the case of TGGTTCTTGGAAGTAGAGCTGG it was -0.725; in that of TTTATGGAGAAATTCTTGGGGA, 0.378.
As for TAGGAATAGGAGATGAGCTTTG, in the experiment with EPHX1, the sensor-assay potency score (higher = more potent) was -0.367.
For TCTCCTTACATAACACTTCCAT, in the experiment with EPHX2, the sensor-assay potency score (higher = more potent) was -0.551.
In the experiment with EPHX1, AAAGTTTCCTCTTTGTCCCGGG gave a sensor-assay potency score (higher = more potent) of 0.0687.
Turning to TCTGAAACCAGACTTCTTGAAC, the sensor-assay potency score (higher = more potent) in the experiment with EPHX2 was -0.948.
Still for that read-out and setting: in the case of TAGTGAATCCTTTCTTCCTGAG it was -0.285.
Turning to TACTTGAACCTCACCCACTTTT, the sensor-assay potency score (higher = more potent) with EPHX1 was -0.563.
With TTTTATGGAGAAATTCTTGGGG, in the experiment with EPHX2, the sensor-assay potency score (higher = more potent) is 0.765.
In the experiment with EPHX1, TCGTCCAGGGAGAACTTCCTTT came in with a sensor-assay potency score (higher = more potent) of -1.04.
For the sequence TCGCTTGCTCTGAAGAGGCTTT, in the experiment with EPHX2, the sensor-assay potency score (higher = more potent) was -0.734.
For the sequence TTGTAAAAGATCCTGGCGGTGG, the sensor-assay potency score (higher = more potent) with EPHX1 was -0.0602.
As for TCTCTCAGCACGGTCGTCCAGC, the sensor-assay potency score (higher = more potent) in the experiment with EPHX2 was -0.771.
For the sequence TGCAATATTCTTCTATTTCGGG, the sensor-assay potency score (higher = more potent) in the experiment with EPHX2 was -0.612.
With TTCAAAAACGTGCTCATCGCTC, in the experiment with EPHX1, the sensor-assay potency score (higher = more potent) was -0.238.
Sequence TAGAACTGGATTTCCTCCTCAG showed a sensor-assay potency score (higher = more potent) with EPHX2 of 0.253.
For TGGATCTCCTCATCTGACGTTT, the sensor-assay potency score (higher = more potent) in the experiment with EPHX1 is -0.892.
